Measurements reported in PubChem BioAssay (Tox21).
The source made the active and inactive calls. The call rests on the fitted dose curve; in most records, active means well fitted curve in the direction sought with a large enough effect in the repeat runs; inconclusive means weak or mixed curves; inactive means flat fitted curve, though single readings scatter.

assay: qHTS assay to test for compound auto fluorescence at 460 nm (blue) in HEK293 cell free culture (AID 720681); details: cell-free medium, autofluorescence 405/460 nm (blue); series mostly up to 91.3 µM
Excerpt: U.S. Tox21 Program National Center for Advancing Translational Sciences [NCATS] NIH Chemical Genomics Center [NCGC] U.S. Environmental Protection Agency [EPA] National Institutes of Environmental Health Sciences [NIEHS] National Toxicology Program [NTP] U.S. Food and Drug Administration [FDA] Tox21 Assay Overview: Compound auto fluorescence often interferes with screening of the compound library against various biological targets and signaling pathways. Some of these compounds may have fluorophoric properties. Such properties may interfere with the assay outputs resulting in false positives and/or negatives. To decrease such complications and ensure the compound activities are relevant in terms of biological response, the Tox21 10K compound library was screened for auto fluorescence. From the fluorophores used as reporter signals in our screening assays, the auto fluorescence equivalencies of compounds against three fluorophores have been evaluated: Triamterene, Fluorescein and Rose Bengal sodium for blue, green and red fluorescence, respectively. The fluorescence intensities were measured using Excitation/Emission wavelengths at 405/460nm, 485/535nm and 540/590nm for blue, green and red labels, respectively. This assay includes the blue fluorescence data.
Tox21 Assay Protocol Summary: 5 uL of culture medium (DMEM containing 10% FBS) per well was dispensed into black wall/clear bottom 1536-well plates using a Multidrop Combi Dispenser (ThermoFisher Scientific, Waltham, MA). After 23 nL compound or DMSO vehicle was transferred into assay plate by a pintool work station (Kalypsys, San Diego, CA), fluorescence intensities in the assay plates were measured by an Envision (PerkinElmer, Shelton, CT) plate reader using three labels for measuring blue, green and red fluorescence at […] 460, 535 and 590nm respectively.

| SMILES | outcome |
| --- | --- |
| CC1=C2[C@H](/C=C(\C)C(=O)O)CC[C@@H](C)[C@H]2CC1 | inactive |
| CN1[C@@H]2CC[C@H]1CC(OC(=O)c1c[nH]c3ccccc13)C2 (stereo not given in full) | inactive |
| C[C@]12C(=O)OC(=O)[C@H]1[C@H]1C=C[C@@H]2C1 | inactive |
| CCN1CC(CCN2CCOCC2)C(c2ccccc2)(c2ccccc2)C1=O (stereo not given) | inactive |
| CCCCC(CC)COC(=O)COc1cc(Cl)c(Cl)cc1Cl (stereo not given) | inactive |
| CCc1cc(Cl)c(OC)c(C(=O)NC[C@@H]2CCCN2CC)c1O | inactive |
| CCCCCCC | inactive |
| Cc1ccc(C(C)C)cc1O | inactive |
| OCc1c2ccccc2cc2ccccc12 | inactive |
| OCCN(CCO)c1ccccc1 | inactive |
| Cc1nc(-c2ccccn2)ncc1C(=O)Nn1cc(C)c2cc(F)ccc21 | inactive |
| CC(C)O | inactive |
| CN(CCCN1c2ccccc2CCc2ccccc21)CC(=O)c1ccc(Cl)cc1 | inactive |
| CC1=NN(c2cc(Cl)c(S(=O)(=O)O)cc2Cl)C(=O)C1N=Nc1ccc(S(=O)(=O)O)cc1 (stereo not given) | inactive |
| CC/C=C\CCOC(=O)C(C)C | inactive |
| Cc1ccc(C)c(N)c1 | inactive |
| CCCCCCCCCC#N | inactive |
| FC(F)(F)C(Cl)(Cl)Cl | inactive |
| CN1CCC[C@@H]1Cc1c[nH]c2ccc(CCS(=O)(=O)c3ccccc3)cc12 | inactive |
| O=C(CC(=O)C(F)(F)F)c1ccccc1 | inactive |

| SMILES | outcome |
| --- | --- |
| C=C(C)C(=O)OCCOP(=O)(O)O | inactive |
| CC(C)NCC(O)COc1ccc(CCOCC2CC2)cc1 (stereo not given) | inactive |
| CC(=O)OC1C2(C)CCC(C2)C1(C)C (stereo not given) | inactive |
| Cc1cc2nc(N)sc2cc1C | inactive |
| ICCc1ccccc1 | inactive |
| CC(C)(CO)[C@@H](O)C(=O)NCCC(=O)O | inactive |
| C1CSCCS1 | inactive |
| Oc1ccccc1C=NCc1ccccc1 | inactive |
| CCCCC1CCC(=O)O1 (stereo not given) | inactive |
| Cc1ccsc1C(=CCCN1CCC[C@@H](C(=O)O)C1)c1sccc1C | inactive |
| CC/C=C\CCOC(=O)CCCCC | inactive |
| O=C1CCCc2ccccc21 | inactive |
| C1CCOC1 | inactive |
| COc1cc2c(cc1N)oc1ccccc12 | inactive |
| O=C(O)c1cccc(Cl)c1Cl | inactive |
| O=C1CCCCC1C1CCCCC1 (stereo not given) | inactive |
| CCN(CC)CC1CCCCN1CC(=O)N1c2ccccc2C(=O)Nc2cccnc21 (stereo not given) | inactive |
| CCN(CC)C(=O)N(CC)CC | inactive |
| C=CCCC=C | inactive |
| CC(C)C[C@H](NC(=O)OCC1c2ccccc2-c2ccccc21)C(=O)O | inactive |
